Test results taken from PubChem BioAssay AID1159580 (chemical genetic matrix, 2015).
Where “and” joins values, the source holds several entries; their conditions need not be identical. Equal values may be shown once. About 2,000 (36%) of roughly 5,500 compounds were called active. Not shown: some 18% with an inconclusive outcome. Cut-off read from the data, not from the text of the source: active = normalized growth mostly below about 0.91 (no sharp cut-off); inconclusive = no clear call, values can overlap the other calls; inactive = mostly above about 0.92. Some of the results follow.

Assay: chemical genetic growth profiling, strain panel (AID 1159580);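 note: tested at 20 µM; growth read once vehicle control cultures reached saturation at 30 °C; 1 = growth at the plate median or of vehicle wells; lower values mean less growth of the strain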
Details: growth OD

Measured: normalized growth

CC12CC3CC(C)(C1)CC(N)(C3)C2
inactive: S. cerevisiae deletion strains, locus YJR075W, strain HOC1, active compounds read low 1.01 | S. cerevisiae deletion strains, locus YKL009W, strain mrt4, active compounds read low 1.03 | S. cerevisiae deletion strains, locus YKL068W, active compounds read low 0.999 | S. cerevisiae deletion strains, locus YKL085W, strain MDH1 (second series), active compounds read low 0.996 | S. cerevisiae deletion strains, locus YKL085W, strain MDH1, active compounds read low 0.996 | S. cerevisiae deletion strains, locus YKL160W, strain elf1, active compounds read low 1 | S. cerevisiae deletion strains, locus YKL190W, strain CNB1, active compounds read low 0.999 | S. cerevisiae deletion strains, locus YKR001C, strain vps1, active compounds read low 1.02 | S. cerevisiae deletion strains, locus YKR026C, strain gcn3, active compounds read low 0.982 | S. cerevisiae deletion strains, locus YKR091W, strain srl3, active compounds read low 0.99 | S. cerevisiae deletion strains, locus YLL001W, strain dnm1, active compounds read low 0.972 | S. cerevisiae deletion strains, locus YLL026W, active compounds read low 0.995 | S. cerevisiae deletion strains, locus YLL041C, strain sdh2, active compounds read low 0.997 | S. cerevisiae deletion strains, locus YLR027C, strain aat2, active compounds read low 0.991 | S. cerevisiae deletion strains, locus YLR039C, strain RIC1, active compounds read low 1.04 | S. cerevisiae deletion strains, locus YLR058C, strain SHM2, active compounds read low 0.999 | S. cerevisiae deletion strains, locus YLR102C, strain apc9, active compounds read low 0.996 | S. cerevisiae deletion strains, locus YLR113W, strain HOG1, active compounds read low 0.996 | S. cerevisiae deletion strains, locus YLR221C, strain rsa3, active compounds read low 1 | S. cerevisiae deletion strains, locus YLR258W, strain gsy2, active compounds read low 1 | S. cerevisiae deletion strains, locus YLR262C, strain YPT6 (second series), active compounds read low 1 | S. cerevisiae deletion strains, locus YLR262C, strain YPT6, active compounds read low 0.979 | S. cerevisiae deletion strains, locus YLR268W, strain sec22, active compounds read low 1.07 | S. cerevisiae deletion strains, locus YLR320W, strain mms22, active compounds read low 1 | S. cerevisiae deletion strains, locus YLR330W, strain CHS5, active compounds read low 1 | S. cerevisiae deletion strains, locus YLR342W, strain FKS1 (second series), active compounds read low 1.01 | S. cerevisiae deletion strains, locus YLR342W, strain FKS1, active compounds read low 0.985 | S. cerevisiae deletion strains, locus YLR357W, strain rsc2, active compounds read low 0.969 | S. cerevisiae deletion strains, locus YLR370C, strain arc18, active compounds read low 0.995 | S. cerevisiae deletion strains, locus YLR371W, strain rom2, active compounds read low 1.01 | S. cerevisiae deletion strains, locus YLR384C, strain iki3, active compounds read low 0.99 | S. cerevisiae deletion strains, locus YLR418C, strain cdc73, active compounds read low 1.01 | S. cerevisiae deletion strains, locus YML016C, strain PPZ1, active compounds read low 0.998 | S. cerevisiae deletion strains, locus YML032C, strain rad52, active compounds read low 1.02 | S. cerevisiae deletion strains, locus YML120C, strain ndi1, active compounds read low 1 | S. cerevisiae deletion strains, locus YML124C, strain tub3, active compounds read low 1.01 | S. cerevisiae deletion strains, locus YMR058W, strain fet3, active compounds read low 0.993 | S. cerevisiae deletion strains, locus YMR078C, strain ctf18, active compounds read low 1 | S. cerevisiae deletion strains, locus YMR125W, strain sto1, active compounds read low 0.975 | S. cerevisiae deletion strains, locus YMR129W, active compounds read low 0.979 | S. cerevisiae deletion strains, locus YMR205C, strain PFK2, active compounds read low 0.993 | S. cerevisiae deletion strains, locus YMR223W, strain ubp8, active compounds read low 0.986 | S. cerevisiae deletion strains, locus YMR231W, strain pep5, active compounds read low 0.982 | S. cerevisiae deletion strains, locus YMR263W, strain SAP30, active compounds read low 1.01 | S. cerevisiae deletion strains, locus YMR307W, strain GAS1, active compounds read low 0.964 and 0.971 | S. cerevisiae deletion strains, locus YNL067W, strain RPL9B, active compounds read low 1.02 | S. cerevisiae deletion strains, locus YNL071W, strain lat1, active compounds read low 0.986 | S. cerevisiae deletion strains, locus YNL128W, strain TEP1, active compounds read low 1.01 | S. cerevisiae deletion strains, locus YNL153C, strain GIM3, active compounds read low 1.01 | S. cerevisiae deletion strains, locus YNL175C, strain NOP13, active compounds read low 0.994 | S. cerevisiae deletion strains, locus YNL183C, strain NPR1, active compounds read low 0.935 | S. cerevisiae deletion strains, locus YNL197C, strain WHI3, active compounds read low 1 | S. cerevisiae deletion strains, locus YNL209W, strain ssb2, active compounds read low 0.992 | S. cerevisiae deletion strains, locus YNL224C, strain SQS1, active compounds read low 1 | S. cerevisiae deletion strains, locus YNL233W, strain BNI4, active compounds read low 1.01 | S. cerevisiae deletion strains, locus YNL248C, strain rpa49, active compounds read low 0.961 | S. cerevisiae deletion strains, locus YNL250W, strain rad50, active compounds read low 1.01 | S. cerevisiae deletion strains, locus YNL271C, strain bni1, active compounds read low 1.01 | S. cerevisiae deletion strains, locus YNL298W, strain CLA4, active compounds read low 1 | S. cerevisiae deletion strains, locus YNL307C, strain MCK1, active compounds read low 1.01 | S. cerevisiae deletion strains, locus YNL322C, strain KRE1 (second series), active compounds read low 0.993 | S. cerevisiae deletion strains, locus YNL322C, strain KRE1, active compounds read low 0.998 and 0.989 | S. cerevisiae deletion strains, locus YNR049C, strain mso1, active compounds read low 0.986 | S. cerevisiae deletion strains, locus YNR052C, strain pop2, active compounds read low 1.01 | S. cerevisiae deletion strains, locus YOL006C, strain TOP1, active compounds read low 1.05 | S. cerevisiae deletion strains, locus YOL012C, strain htz1 1.4 | S. cerevisiae deletion strains, locus YOL147C, strain pex11, active compounds read low 1 | S. cerevisiae deletion strains, locus YOR001W, strain rrp6, active compounds read low 0.985 | S. cerevisiae deletion strains, locus YOR061W, strain CKA2, active compounds read low 1 | S. cerevisiae deletion strains, locus YOR069W, strain VPS5, active compounds read low 1.01 | S. cerevisiae deletion strains, locus YOR070C, strain gyp1, active compounds read low 0.991 | S. cerevisiae deletion strains, locus YOR080W, strain dia2, active compounds read low 0.986 | S. cerevisiae deletion strains, locus YOR083W, strain WHI5 (second series), active compounds read low 1.03 | S. cerevisiae deletion strains, locus YOR083W, strain WHI5, active compounds read low 0.977 | S. cerevisiae deletion strains, locus YOR106W, strain vam3, active compounds read low 0.993 | S. cerevisiae deletion strains, locus YOR136W, strain idh2, active compounds read low 1.01 | S. cerevisiae deletion strains, locus YOR144C, strain elg1, active compounds read low 1.01 | S. cerevisiae deletion strains, locus YOR184W, strain ser1, active compounds read low 1.01 | S. cerevisiae deletion strains, locus YOR231W, strain MKK1, active compounds read low 0.995 | S. cerevisiae deletion strains, locus YOR265W, strain rbl2, active compounds read low 0.989 | S. cerevisiae deletion strains, locus YOR270C, strain vph1, active compounds read low 0.921 | S. cerevisiae deletion strains, locus YOR290C, strain snf2, active compounds read low 0.997 | S. cerevisiae deletion strains, locus YOR316C, strain cot1, active compounds read low 1 | S. cerevisiae deletion strains, locus YPL051W, strain arl3, active compounds read low 0.986 | S. cerevisiae deletion strains, locus YPL055C, strain LGE1, active compounds read low 1 | S. cerevisiae deletion strains, locus YPL078C, strain atp4, active compounds read low 0.986 | S. cerevisiae deletion strains, locus YPL106C, strain sse1, active compounds read low 1.01 | S. cerevisiae deletion strains, locus YPL240C, strain hsp82, active compounds read low 0.998 | S. cerevisiae deletion strains, locus YPL241C, strain CIN2, active compounds read low 1 | S. cerevisiae deletion strains, locus YPL256C, strain CLN2, active compounds read low 0.971 | S. cerevisiae deletion strains, locus YPR119W, strain clb2, active compounds read low 1 | S. cerevisiae deletion strains, locus YPR141C, strain kar3, active compounds read low 1.01 | S. cerevisiae deletion strains, locus YPR163C, strain tif3, active compounds read low 1.01 | S. cerevisiae deletion strains, locus YPR167C, strain met16, active compounds read low 1 | S. cerevisiae deletion strains, strain wtn01, active compounds read low 1.02 | S. cerevisiae strains, strain wild type, active compounds read low 1.01
